Measured values from publication PMC7862700, “An all-to-all approach to the identification of sequence-specific readers for epigenetic DNA modifications on cytosine”.

Legend:
Test in all cases: DAPPL (digital affinity profiling via proximity ligation, sequencing); 10 mM Tris-HCl pH 7.5, 50 mM NaCl, 1 mM DTT, 4% glycerol, room temperature, 30 min; GST-TFs on glutathione beads, 16-mer random dsDNA library, 0.1% formaldehyde crosslink after washing; high values mean tight binding
[1] = target: T1, FLI1 (Homo sapiens, UniProt Q01543 1-452); settings: protein: recombinant; tags: N-terminal GST; dsDNA, one strand shown
T1 sequence: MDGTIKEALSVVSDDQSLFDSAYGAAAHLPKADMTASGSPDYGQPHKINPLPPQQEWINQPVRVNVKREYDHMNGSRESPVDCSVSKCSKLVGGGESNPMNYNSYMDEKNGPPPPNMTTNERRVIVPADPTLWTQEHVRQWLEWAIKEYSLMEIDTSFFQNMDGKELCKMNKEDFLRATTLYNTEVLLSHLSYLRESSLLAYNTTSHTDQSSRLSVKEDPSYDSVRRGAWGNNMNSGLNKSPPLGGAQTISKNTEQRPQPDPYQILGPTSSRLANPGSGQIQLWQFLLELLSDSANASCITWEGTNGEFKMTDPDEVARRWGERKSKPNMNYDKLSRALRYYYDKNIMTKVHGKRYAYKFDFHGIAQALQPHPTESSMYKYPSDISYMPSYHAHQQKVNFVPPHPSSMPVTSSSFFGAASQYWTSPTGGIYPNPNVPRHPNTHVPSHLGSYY
How it was run: (§1)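 Binding signal is defined as a hexamer's read frequency for one factor over its frequency for the tag-only sample. To obtain reads, GST-fused human transcription factors were expressed in yeast, captured on glutathione beads, barcoded with DNA and pooled with that sample. Pools met 200 nmole of a 16-mer random double-stranded DNA library in Tris/NaCl/DTT/glycerol buffer for 30 min at room temperature before washing, 0.1% formaldehyde crosslinking, proximity ligation (BsaI/T4 ligase, 1 h, 37 °C), PCR and Illumina NextSeq500 sequencing.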

[2] = target: T2, ELK1 (Homo sapiens, UniProt P19419 1-428); settings: protein: recombinant; tags: N-terminal GST; dsDNA, one strand shown
T2 sequence: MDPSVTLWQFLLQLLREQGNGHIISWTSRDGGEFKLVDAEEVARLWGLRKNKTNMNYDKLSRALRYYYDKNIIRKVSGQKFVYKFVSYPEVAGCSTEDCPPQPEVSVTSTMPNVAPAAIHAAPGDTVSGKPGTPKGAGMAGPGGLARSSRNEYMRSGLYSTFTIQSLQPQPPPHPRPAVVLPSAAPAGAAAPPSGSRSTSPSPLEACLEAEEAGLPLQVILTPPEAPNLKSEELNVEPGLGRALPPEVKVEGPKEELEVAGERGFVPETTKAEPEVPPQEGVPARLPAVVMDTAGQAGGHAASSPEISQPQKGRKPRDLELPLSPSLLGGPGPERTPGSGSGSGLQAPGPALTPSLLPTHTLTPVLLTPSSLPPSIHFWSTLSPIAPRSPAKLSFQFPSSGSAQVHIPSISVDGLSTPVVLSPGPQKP
How it was run: as §1

[3] = target: T3, GABPA (Homo sapiens, UniProt Q06546 1-454); settings: protein: recombinant; tags: N-terminal GST; dsDNA, one strand shown
T3 sequence: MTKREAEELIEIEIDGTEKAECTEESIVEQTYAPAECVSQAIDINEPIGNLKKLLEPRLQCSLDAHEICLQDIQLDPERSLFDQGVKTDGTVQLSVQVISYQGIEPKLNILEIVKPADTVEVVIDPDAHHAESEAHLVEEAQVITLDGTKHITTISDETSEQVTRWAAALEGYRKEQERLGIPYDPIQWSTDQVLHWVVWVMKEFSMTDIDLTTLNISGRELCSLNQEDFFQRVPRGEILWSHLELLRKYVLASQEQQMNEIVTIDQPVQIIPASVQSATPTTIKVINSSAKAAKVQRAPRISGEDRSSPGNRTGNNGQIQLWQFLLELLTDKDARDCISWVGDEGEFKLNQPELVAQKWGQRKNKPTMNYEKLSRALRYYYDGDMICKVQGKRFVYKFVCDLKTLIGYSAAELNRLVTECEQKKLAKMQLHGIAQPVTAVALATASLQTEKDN
How it was run: as §1

[4] = target: T4, ERG (Homo sapiens, UniProt P11308 1-479); settings: protein: recombinant; tags: N-terminal GST; dsDNA, one strand shown
T4 sequence: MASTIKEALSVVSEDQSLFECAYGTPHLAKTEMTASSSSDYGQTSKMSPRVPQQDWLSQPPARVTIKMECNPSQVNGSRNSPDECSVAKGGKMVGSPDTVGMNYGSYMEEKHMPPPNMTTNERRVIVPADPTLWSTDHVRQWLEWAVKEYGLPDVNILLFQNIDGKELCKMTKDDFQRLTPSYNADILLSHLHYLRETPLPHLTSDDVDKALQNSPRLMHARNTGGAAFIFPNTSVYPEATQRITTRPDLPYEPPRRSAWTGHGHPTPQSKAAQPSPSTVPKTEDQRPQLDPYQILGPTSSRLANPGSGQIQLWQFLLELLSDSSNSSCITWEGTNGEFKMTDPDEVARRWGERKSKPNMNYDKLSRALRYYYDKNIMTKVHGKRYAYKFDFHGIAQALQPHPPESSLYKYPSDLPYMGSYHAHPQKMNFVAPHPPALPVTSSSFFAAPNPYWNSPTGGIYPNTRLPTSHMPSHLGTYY
How it was run: as §1

[5] = target: ELF1 (Homo sapiens, UniProt P32519 1-619); settings: protein: recombinant; tags: N-terminal GST; dsDNA, one strand shown
Chain of ELF1 (P32519 whole entry): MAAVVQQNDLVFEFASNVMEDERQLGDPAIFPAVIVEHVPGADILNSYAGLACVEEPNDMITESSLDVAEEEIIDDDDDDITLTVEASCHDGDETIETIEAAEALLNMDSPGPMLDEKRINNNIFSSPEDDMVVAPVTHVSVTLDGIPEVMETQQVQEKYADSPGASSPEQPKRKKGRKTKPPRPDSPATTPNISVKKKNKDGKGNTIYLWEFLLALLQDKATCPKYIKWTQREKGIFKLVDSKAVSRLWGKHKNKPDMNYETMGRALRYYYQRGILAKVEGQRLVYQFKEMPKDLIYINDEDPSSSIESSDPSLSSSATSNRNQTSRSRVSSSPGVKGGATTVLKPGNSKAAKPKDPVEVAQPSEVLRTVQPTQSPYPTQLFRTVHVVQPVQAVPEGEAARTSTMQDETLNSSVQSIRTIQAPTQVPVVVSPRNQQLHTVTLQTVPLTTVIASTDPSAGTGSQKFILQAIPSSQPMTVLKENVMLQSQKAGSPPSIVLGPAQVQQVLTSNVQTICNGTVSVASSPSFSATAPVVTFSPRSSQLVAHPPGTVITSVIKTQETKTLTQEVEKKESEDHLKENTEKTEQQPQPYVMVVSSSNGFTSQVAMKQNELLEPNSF
How it was run: as §1

[6] = target: T5, EHF (Homo sapiens, UniProt Q9NZC4 1-300); settings: protein: recombinant; tags: N-terminal GST; dsDNA, one strand shown
T5 sequence: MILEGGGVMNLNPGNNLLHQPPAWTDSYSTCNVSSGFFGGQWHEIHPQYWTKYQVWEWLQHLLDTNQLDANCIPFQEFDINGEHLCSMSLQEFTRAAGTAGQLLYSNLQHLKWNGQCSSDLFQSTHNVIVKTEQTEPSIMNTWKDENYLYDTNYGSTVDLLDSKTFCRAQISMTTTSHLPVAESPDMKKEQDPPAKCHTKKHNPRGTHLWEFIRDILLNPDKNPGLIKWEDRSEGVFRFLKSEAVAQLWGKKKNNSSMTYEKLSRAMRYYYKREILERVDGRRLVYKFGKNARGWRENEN
How it was run: as §1

[7] = target: SPI1 (Homo sapiens, UniProt P17947 1-270); settings: protein: recombinant; tags: N-terminal GST; dsDNA, one strand shown
How it was run: as §1

[8] = target: SPIB (Homo sapiens, UniProt Q01892 1-262); settings: protein: recombinant; tags: N-terminal GST; dsDNA, one strand shown
Chain of SPIB (Q01892 whole entry): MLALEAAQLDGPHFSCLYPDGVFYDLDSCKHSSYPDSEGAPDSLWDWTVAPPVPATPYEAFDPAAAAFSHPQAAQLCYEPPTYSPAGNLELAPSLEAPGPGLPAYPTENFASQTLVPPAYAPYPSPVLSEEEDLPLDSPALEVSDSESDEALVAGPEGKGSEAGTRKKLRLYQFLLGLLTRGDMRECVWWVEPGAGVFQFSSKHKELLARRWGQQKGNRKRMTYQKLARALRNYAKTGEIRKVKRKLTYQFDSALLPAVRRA
How it was run: as §1

[9] = target: T6, ELK3 (Homo sapiens, UniProt P41970 1-407); settings: protein: recombinant; tags: N-terminal GST; dsDNA, one strand shown
T6 sequence: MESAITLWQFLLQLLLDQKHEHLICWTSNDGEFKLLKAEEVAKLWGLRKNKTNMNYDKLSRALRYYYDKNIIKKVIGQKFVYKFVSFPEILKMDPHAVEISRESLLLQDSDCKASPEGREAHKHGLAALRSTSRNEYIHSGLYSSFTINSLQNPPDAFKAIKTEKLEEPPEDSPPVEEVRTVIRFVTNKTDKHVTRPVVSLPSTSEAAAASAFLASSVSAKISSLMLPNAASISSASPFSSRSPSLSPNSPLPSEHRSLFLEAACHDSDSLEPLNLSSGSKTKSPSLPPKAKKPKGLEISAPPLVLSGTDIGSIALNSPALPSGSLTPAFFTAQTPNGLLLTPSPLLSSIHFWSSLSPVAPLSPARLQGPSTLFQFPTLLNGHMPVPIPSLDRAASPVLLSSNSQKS
How it was run: as §1

[10] = target: T7, FEV (Homo sapiens, UniProt Q99581 1-238); settings: protein: recombinant; tags: N-terminal GST; dsDNA, one strand shown
T7 sequence: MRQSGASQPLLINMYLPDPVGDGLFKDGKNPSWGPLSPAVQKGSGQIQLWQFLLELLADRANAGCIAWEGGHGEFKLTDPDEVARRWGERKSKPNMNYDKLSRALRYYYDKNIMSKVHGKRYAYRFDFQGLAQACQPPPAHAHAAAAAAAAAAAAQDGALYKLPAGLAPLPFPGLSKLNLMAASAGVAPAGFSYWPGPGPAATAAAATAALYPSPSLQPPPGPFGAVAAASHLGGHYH
How it was run: as §1

[11] = target: ETV5 (Homo sapiens, UniProt P41161 1-510); settings: protein: recombinant; tags: N-terminal GST; dsDNA, one strand shown
Chain of ETV5 (P41161 whole entry): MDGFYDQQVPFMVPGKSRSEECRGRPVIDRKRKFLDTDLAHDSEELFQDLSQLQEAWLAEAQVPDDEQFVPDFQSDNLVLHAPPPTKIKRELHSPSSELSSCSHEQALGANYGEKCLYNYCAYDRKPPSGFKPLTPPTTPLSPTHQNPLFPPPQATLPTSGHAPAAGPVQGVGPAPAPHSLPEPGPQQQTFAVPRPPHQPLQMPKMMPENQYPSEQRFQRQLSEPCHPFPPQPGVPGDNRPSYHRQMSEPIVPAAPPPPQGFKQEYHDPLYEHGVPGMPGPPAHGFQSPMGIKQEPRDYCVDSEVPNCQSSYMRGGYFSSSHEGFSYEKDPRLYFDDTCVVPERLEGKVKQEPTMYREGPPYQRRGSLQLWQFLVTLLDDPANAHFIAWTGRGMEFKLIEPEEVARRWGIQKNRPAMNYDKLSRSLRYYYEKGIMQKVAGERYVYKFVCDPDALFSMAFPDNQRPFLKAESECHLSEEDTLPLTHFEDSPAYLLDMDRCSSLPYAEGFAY
How it was run: as §1

[12] = target: HSF1 (Homo sapiens, UniProt Q00613 1-529); settings: protein: recombinant; tags: N-terminal GST; chain copies: 3; dsDNA, one strand shown
Chain of HSF1 (Q00613 whole entry): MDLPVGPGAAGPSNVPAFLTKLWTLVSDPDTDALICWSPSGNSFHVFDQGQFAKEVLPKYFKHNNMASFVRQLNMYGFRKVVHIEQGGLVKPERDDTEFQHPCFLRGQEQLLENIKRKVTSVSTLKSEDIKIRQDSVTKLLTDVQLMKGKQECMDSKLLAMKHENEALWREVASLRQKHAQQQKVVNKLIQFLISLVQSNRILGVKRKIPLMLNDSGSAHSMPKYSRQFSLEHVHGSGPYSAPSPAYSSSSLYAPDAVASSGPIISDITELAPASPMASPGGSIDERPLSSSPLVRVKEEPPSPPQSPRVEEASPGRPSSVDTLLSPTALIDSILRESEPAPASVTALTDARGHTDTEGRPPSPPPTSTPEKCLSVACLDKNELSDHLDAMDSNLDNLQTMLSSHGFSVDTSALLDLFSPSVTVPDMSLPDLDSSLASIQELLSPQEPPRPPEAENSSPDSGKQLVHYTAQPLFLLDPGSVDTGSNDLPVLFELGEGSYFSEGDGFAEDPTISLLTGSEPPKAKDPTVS
How it was run: as §1

[13] = target: T8, SPIC (Homo sapiens, UniProt Q8N5J4 1-248); settings: protein: recombinant; tags: N-terminal GST; dsDNA, one strand shown
T8 sequence: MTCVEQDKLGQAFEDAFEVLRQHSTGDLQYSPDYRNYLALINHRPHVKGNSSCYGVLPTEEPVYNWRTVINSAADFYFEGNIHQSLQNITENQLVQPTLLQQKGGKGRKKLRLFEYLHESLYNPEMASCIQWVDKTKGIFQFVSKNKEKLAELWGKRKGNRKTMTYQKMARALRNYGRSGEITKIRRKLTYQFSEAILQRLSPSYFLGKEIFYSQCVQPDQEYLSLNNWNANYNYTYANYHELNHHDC
How it was run: as §1

[14] = target: ELF4 (Homo sapiens, UniProt Q99607 1-663); settings: protein: recombinant; tags: N-terminal GST; dsDNA, one strand shown
Chain of ELF4 (Q99607 whole entry): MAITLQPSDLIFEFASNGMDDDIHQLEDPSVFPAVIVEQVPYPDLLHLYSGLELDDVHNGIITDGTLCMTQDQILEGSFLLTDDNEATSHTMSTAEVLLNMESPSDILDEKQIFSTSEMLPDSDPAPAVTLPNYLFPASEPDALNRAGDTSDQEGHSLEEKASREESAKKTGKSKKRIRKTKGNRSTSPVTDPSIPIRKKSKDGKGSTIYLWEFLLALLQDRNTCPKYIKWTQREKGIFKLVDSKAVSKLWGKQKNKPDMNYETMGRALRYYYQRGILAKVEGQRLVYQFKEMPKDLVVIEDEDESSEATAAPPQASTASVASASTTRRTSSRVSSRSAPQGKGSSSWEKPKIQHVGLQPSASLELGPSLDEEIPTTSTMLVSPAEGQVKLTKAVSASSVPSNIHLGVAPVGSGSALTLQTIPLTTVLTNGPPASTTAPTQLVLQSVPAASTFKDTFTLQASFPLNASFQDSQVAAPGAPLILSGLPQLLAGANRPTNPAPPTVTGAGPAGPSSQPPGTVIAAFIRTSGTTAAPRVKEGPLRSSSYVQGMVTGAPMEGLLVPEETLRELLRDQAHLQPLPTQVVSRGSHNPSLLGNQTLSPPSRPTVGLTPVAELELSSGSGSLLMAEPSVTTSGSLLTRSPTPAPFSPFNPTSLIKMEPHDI
How it was run: as §1

[15] = target: T9, ELK4 (Homo sapiens, UniProt P28324-2 1-405); settings: protein: recombinant; tags: N-terminal GST; dsDNA, one strand shown
T9 sequence: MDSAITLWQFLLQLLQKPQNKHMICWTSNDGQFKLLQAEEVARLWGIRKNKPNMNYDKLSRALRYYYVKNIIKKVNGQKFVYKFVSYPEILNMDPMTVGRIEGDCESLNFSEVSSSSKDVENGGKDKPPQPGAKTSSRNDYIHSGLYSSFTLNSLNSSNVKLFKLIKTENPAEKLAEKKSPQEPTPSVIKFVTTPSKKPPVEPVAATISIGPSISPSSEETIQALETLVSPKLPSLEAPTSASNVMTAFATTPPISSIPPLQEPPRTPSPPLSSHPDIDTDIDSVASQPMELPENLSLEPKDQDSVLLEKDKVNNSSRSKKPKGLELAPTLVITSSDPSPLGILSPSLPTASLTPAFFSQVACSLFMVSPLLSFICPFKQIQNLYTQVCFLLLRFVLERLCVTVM
How it was run: as §1

[16] = target: T10, ETV2 (Homo sapiens, UniProt O00321 1-342); settings: protein: recombinant; tags: N-terminal GST; dsDNA, one strand shown
T10 sequence: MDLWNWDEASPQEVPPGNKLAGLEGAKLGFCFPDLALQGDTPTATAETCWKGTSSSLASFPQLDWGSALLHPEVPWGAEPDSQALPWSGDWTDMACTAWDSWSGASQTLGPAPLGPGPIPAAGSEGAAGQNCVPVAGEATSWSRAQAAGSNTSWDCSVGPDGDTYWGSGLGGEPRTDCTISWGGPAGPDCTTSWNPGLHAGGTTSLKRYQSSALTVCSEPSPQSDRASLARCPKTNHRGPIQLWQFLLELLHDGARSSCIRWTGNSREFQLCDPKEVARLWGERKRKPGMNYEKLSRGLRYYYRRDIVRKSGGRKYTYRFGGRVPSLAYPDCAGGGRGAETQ
How it was run: as §1

[17] = target: T11, ELF3 (Homo sapiens, UniProt P78545 1-371); settings: protein: recombinant; tags: N-terminal GST; dsDNA, one strand shown
T11 sequence: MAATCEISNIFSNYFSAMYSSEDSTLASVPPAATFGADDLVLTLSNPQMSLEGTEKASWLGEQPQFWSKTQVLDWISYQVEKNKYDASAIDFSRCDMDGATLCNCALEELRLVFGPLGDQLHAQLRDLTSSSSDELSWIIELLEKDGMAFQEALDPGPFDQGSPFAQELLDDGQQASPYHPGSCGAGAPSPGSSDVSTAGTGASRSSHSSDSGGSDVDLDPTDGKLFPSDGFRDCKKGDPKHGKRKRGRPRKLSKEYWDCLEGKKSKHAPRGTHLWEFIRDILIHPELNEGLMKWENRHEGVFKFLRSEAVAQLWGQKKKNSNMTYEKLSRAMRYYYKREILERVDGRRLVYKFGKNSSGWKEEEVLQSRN
How it was run: as §1

[18] = target: CRX (Homo sapiens, UniProt O43186 1-299); settings: protein: recombinant; tags: N-terminal GST; dsDNA, one strand shown
Chain of CRX (O43186 whole entry): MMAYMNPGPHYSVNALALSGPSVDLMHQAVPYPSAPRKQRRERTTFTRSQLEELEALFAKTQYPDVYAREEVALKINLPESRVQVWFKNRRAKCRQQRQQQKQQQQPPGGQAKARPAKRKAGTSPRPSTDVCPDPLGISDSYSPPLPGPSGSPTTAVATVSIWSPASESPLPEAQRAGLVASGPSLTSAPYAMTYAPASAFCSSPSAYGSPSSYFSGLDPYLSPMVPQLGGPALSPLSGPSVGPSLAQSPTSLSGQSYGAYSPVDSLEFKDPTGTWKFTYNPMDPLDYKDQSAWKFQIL
How it was run: as §1

[19] = target: ETV1 (Homo sapiens, UniProt P50549 1-477); settings: protein: recombinant; tags: N-terminal GST; dsDNA, one strand shown
Chain of ETV1 (P50549 whole entry): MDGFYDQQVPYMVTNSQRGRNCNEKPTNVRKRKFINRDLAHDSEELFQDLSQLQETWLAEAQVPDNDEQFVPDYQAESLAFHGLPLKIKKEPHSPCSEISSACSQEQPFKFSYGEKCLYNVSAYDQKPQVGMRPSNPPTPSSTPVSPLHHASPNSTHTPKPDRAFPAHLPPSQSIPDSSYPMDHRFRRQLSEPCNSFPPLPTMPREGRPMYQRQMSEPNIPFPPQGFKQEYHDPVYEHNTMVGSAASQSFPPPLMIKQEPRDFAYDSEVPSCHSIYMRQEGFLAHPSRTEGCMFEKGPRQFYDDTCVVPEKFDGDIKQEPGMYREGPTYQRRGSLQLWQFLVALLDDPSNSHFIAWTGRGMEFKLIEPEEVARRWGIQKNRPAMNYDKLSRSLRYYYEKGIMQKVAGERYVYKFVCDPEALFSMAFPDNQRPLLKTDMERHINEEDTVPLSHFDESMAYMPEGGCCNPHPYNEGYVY
How it was run: as §1

For TCGCTC, the binding signal [1] was 1.25 fold enrichment (6-mer frequency, TF over GST control), the binding signal [2] was 1.27 fold enrichment (6-mer frequency, TF over GST control) and the binding signal [3] was 1.35 fold enrichment (6-mer frequency, TF over GST control). For the same sequence, the binding signal [4] was 1.26 fold enrichment (6-mer frequency, TF over GST control), the binding signal [5] was 1.29 fold enrichment (6-mer frequency, TF over GST control) and the binding signal [6] was 1.19 fold enrichment (6-mer frequency, TF over GST control). For the same sequence, the binding signal [7] was 1.29 fold enrichment (6-mer frequency, TF over GST control), the binding signal [8] was 1.27 fold enrichment (6-mer frequency, TF over GST control) and the binding signal [9] was 1.37 fold enrichment (6-mer frequency, TF over GST control). The binding signal [10] was 1.23 fold enrichment (6-mer frequency, TF over GST control), the binding signal [11] was 1.24 fold enrichment (6-mer frequency, TF over GST control) and the binding signal [12] was 1.25 fold enrichment (6-mer frequency, TF over GST control). The binding signal [13] was 1.24 fold enrichment (6-mer frequency, TF over GST control), the binding signal [14] was 1.31 fold enrichment (6-mer frequency, TF over GST control) and the binding signal [15] was 1.29 fold enrichment (6-mer frequency, TF over GST control). The binding signal [16] was 1.22 fold enrichment (6-mer frequency, TF over GST control), the binding signal [17] was 1.4 fold enrichment (6-mer frequency, TF over GST control) and the binding signal [18] was 1.12 fold enrichment (6-mer frequency, TF over GST control). The binding signal [19] was 1.38 fold enrichment (6-mer frequency, TF over GST control).
